# This excerpt belongs to a sample that is enriched for hits.
# FH mod: Identification of activators of human fumarate hydratase by quantitative high-throughput screening. FH coupled MDH/diaphorase resazurin fluorescence, 15 min. Fumarate hydratase, mitochondrial (Homo sapiens), P07954. Potency, µM (titrated, usually from 79.9 µM), for the others: top-dose activity change, negative = inhibition, usual class: inhibitors. hit rate 0.22% among 54,000; note: % is set by controls: 0 for no effect and ±100 for the full control effect; the screen sought activators but most active calls are inhibition curves; nearly all actives have a fitted effect of over 45% in size
# GALC G270D up: A Novel Cell-Based Assay to Identify Small Molecules for B -Galactocerebrosidase; P54803; 145M-Twi-hGALC-G270D cells (Twitcher mouse brain line with human GALC G270D), HMU-beta-Gal fluorescence, 48 h; Potency, µM (series often up to 57.5 µM), actives largely listed as activators; hit rate 0.1% among 45,000; AID 1159614, 2016; note: 0% is about no effect; nearly all actives have a fitted effect of over 65% in size
#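 Fluorescence readout: HMU-β-gal cleavage by mutant GALC (0.1 mM final, citrate/phosphate pH 5.2 with 1 mg/mL taurocholate), stopped with carbonate/bicarbonate plus Triton X-100. Cells: murine Twitcher 145M-Twi expressing human G270D GALC; qHTS for activators.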
# NTMT1 inh: Primary qHTS for Inhibitors of N-terminal methyltransferase 1 (NTMT1): MTaseGlo Assay. NTMT1 MTase-Glo SAH luminescence, purified enzyme. hit rate 2.5% among 59,000. Potency, µM (titrated, usually from 114 µM), for inactives: top-dose activity change, negative = inhibition, actives largely listed as inhibitors. AID 1645870, 2021. N-terminal Xaa-Pro-Lys N-methyltransferase 1 (Homo sapiens), Q9BV86;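 note: plate controls were DMSO vehicle for no effect and no enzyme for full effect; nearly all actives have a fitted effect of over 65% in size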
# Target sequence (Q9BV86 whole entry, looked up): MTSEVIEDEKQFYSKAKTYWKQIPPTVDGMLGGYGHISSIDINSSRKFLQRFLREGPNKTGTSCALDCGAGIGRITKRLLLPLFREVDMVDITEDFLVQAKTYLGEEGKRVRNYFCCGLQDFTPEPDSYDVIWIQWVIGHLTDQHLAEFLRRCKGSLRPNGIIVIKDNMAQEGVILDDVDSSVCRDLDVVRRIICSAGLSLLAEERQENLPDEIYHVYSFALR
# Starred values were filed as active, the others as inactive; i = inactive; u = inconclusive; x = no result shown; [ ] = dose if it differs, or a comment. Calls come from the whole dose curve; as a rule, active = well fitted curve in the direction sought with a large enough effect; inconclusive = small, poorly fitted or top-dose-only effect, or another doubt; inactive = no such curve, though single readings can be large; an effect the other way counts as inactive or inconclusive. Potency is the fitted concentration of half-maximal effect.
SMILES,FH mod,GALC G270D up,NTMT1 inh
Nc1cccc2c(N)cccc12,-16.6%,i,35.5µM*
c1ccc(CN2CCNCC2)cc1,30.9%[162 µM],i,100µM*
c1ccc(N2CCNCC2)cc1,1.1%[53.3 µM],i,24.5%[57.5 µM]
CC[n+]1c(-c2ccccc2)c2cc(N)ccc2c2ccc(N)cc21,-23.8%[53.3 µM],i,28.2µM*
Nc1c(C(=O)Nc2ccc(Cl)cc2)sc2nc3c(cc12)N1CCC3CC1,-3.2%,31.6µM*,u
CCCN(CCC)CCc1ccc(OC)c(OCCc2ccccc2)c1,2.9%,x,-3.8%[57.5 µM]
NCCc1c[nH]c2ccccc12,-1.5%[53.3 µM],x,x
C=CC[C@]1(O)CC[C@H]2[C@@H]3CCC4=CC(=O)CCC4=C3C=C[C@@]21C,-8.1%[53.3 µM],i,22.4µM*
Cc1ncc(OC[C@@]2(c3cccc(F)c3)C[C@H]2C(=O)Nc2ccc(F)cn2)c(C)n1,x,x,2.6%[57.5 µM]
Nc1c(C(=O)Nc2ccc(Cl)c(C(F)(F)F)c2)sc2nc3c(cc12)N1CCC3CC1,-20.1%,i,-1.8%
C[C@]12CC[C@H](O[C@@H]3O[C@H](CO)[C@@H](O)[C@H](O)[C@H]3O)CC1CC[C@@H]1C2CC[C@]2(C)[C@@H](C3=CC(=O)OC3)CC[C@]12O (stereo not given in full),1.6%[53.3 µM],x,-10.3%[29.8 µM]
OCc1nnc2n1-c1ccc(Cl)cc1C(c1ccccc1Cl)=NC2,12.5%,x,8.9%[57.5 µM]
COc1cc(CCNCc2ccccc2O)c(OC)cc1C#N,-0.1%,x,-3.7%[57.5 µM]
C[C@]12CC[C@@H]3[C@@H](CCC4=CC(=O)CC[C@@H]43)[C@@H]1CC[C@@H]2OC(=O)CCc1ccccc1,-10.7%[53.3 µM],x,17.8%[57.5 µM]
CO/C1=C/C(C)=C\[C@@H](C)[C@@H](O)[C@@H](C)C/C(C)=C\C=C/[C@H](OC)[C@@H]([C@@H](C)[C@@H](O)[C@H](C)[C@@]2(O)C[C@@H](O)[C@H](C)[C@@H](C(C)C)O2)OC1=O,x,x,4.3%[29.8 µM]
C#CC1(O)CCC2C3CCC4=CC(=O)CCC4=C3C=CC21C (stereo not given),4.2%,x,5.8%[57.5 µM]
COC1=CC(C)=C[C@@H](C)[C@@H](O)[C@@H](C)CC(C)=CC=C[C@H](OC)[C@H]([C@@H](C)[C@@H](O)[C@H](C)[C@@]2(O)C[C@@H](O)[C@H](C)[C@@H](C(C)C)O2)OC1=O,-14.5%[53.3 µM],x,u
CC1=C[C@H]2O[C@@H]3[C@H](O)[C@@H](O)[C@](C)([C@@]2(CO)C[C@@H]1O)[C@]31CO1,8.1%,x,7.4%[57.5 µM]
NCCc1cc(O)c(O)cc1O,-9.9%[53.3 µM],i,28.2µM*
C[C@]12CC[C@H]3[C@@H](CCC4=CC(=O)CC[C@@H]43)[C@@H]1CC[C@@H]2OC(=O)CCc1ccco1,-4.1%[53.3 µM],i,25.1µM*
CC(C)(O)C=CC(=O)[C@](C)(O)[C@H]1[C@H](O)C[C@]2(C)[C@@H]3CC=C4[C@@H](C=C(O)C(=O)C4(C)C)[C@]3(C)C(=O)C[C@@]12C,6.4%[53.3 µM],x,28.1%[57.5 µM]
CC[C@H](C)[C@H](NC(=O)[C@H]1CCCCN1C)C(=O)N(COC(=O)CC(C)C)[C@H](C[C@@H](OC(C)=O)c1nc(C(=O)N[C@@H](Cc2ccc(O)cc2)C[C@H](C)C(=O)O)cs1)C(C)C,5.7%[1.9 µM],x,2.3%[1.07 µM]
CC(=O)O[C@@H]1[C@H]2CC[C@H]3[C@@](C)(O)[C@@H]4C[C@H](O)C(C)(C)[C@@]4(O)[C@H](O)C[C@@]13C[C@@]2(C)O,-3.3%[53.3 µM],x,11.5%[29.8 µM]
CC(=O)OC[C@H]1O[C@@H]([S-])[C@H](OC(C)=O)[C@@H](OC(C)=O)[C@@H]1OC(C)=O.CC[PH+](CC)CC.[Au],x,x,10µM*

# High-throughput results deposited in PubChem by National Center for Advancing Translational Sciences (NCATS).
